Data published in PubChem BioAssay AID1159580 (chemical genetic matrix, 2015).
Among all 5,500 compounds or so, about 2,000 (36%) were called active. About 18% were inconclusive and are not listed. Cut-off read from the data, not from the text of the source: active = normalized growth mostly below about 0.91 (no sharp cut-off); inconclusive = no clear call, values can overlap the other calls; inactive = mostly above about 0.92. The list shows a part of the results.

Test: chemical genetic growth profiling, strain panel (AID 1159580);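 note: tested at 20 µM; growth read once vehicle control cultures reached saturation at 30 °C; 1 = growth at the plate median or of vehicle wells; lower values mean less growth of the strain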
Settings: S. cerevisiae deletion strains, growth OD

Measured: normalized growth

C/C(=C\CO)CC[C@H](C)CCC[C@H](C)CCCC(C)C
active: locus YKL068W, hits give low values 1.09 [resistant] | locus YKL085W, strain MDH1 (second series), hits give low values 1.07 [resistant] | locus YKL085W, strain MDH1, hits give low values 1.07 [resistant] | locus YKR001C, strain vps1, hits give low values 1.19 [resistant] | locus YKR026C, strain gcn3, hits give low values 1.12 [resistant] | locus YKR091W, strain srl3, hits give low values 1.12 [resistant] | locus YLL001W, strain dnm1, hits give low values 1.13 [resistant] | locus YLL026W, hits give low values 1.14 [resistant] | locus YLL041C, strain sdh2, hits give low values 1.13 [resistant] | locus YLR027C, strain aat2, hits give low values 1.12 [resistant] | locus YLR102C, strain apc9, hits give low values 1.11 [resistant] | locus YLR221C, strain rsa3, hits give low values 1.15 [resistant] | locus YLR258W, strain gsy2, hits give low values 1.14 [resistant] | locus YLR262C, strain YPT6 (second series), hits give low values 1.17 [resistant] | locus YLR268W, strain sec22, hits give low values 1.15 [resistant] | locus YLR330W, strain CHS5, hits give low values 1.1 [resistant] | locus YLR370C, strain arc18, hits give low values 1.1 [resistant] | locus YML032C, strain rad52, hits give low values 1.15 [resistant] | locus YML120C, strain ndi1, hits give low values 1.13 [resistant] | locus YML124C, strain tub3, hits give low values 1.12 [resistant] | locus YMR058W, strain fet3, hits give low values 1.13 [resistant] | locus YMR078C, strain ctf18, hits give low values 1.15 [resistant] | locus YMR125W, strain sto1, hits give low values 1.13 [resistant] | locus YMR129W, hits give low values 1.14 [resistant] | locus YMR223W, strain ubp8, hits give low values 1.13 [resistant] | locus YMR231W, strain pep5, hits give low values 1.14 [resistant] | locus YMR263W, strain SAP30, hits give low values 1.12 [resistant] | locus YNL071W, strain lat1, hits give low values 1.13 [resistant] | locus YNL153C, strain GIM3, hits give low values 1.13 [resistant] | locus YNL209W, strain ssb2, hits give low values 1.12 [resistant] | locus YNL248C, strain rpa49, hits give low values 1.13 [resistant] | locus YNL250W, strain rad50, hits give low values 1.13 [resistant] | locus YNL271C, strain bni1, hits give low values 1.12 [resistant] | locus YNL298W, strain CLA4, hits give low values 1.14 [resistant] | locus YNL307C, strain MCK1, hits give low values 1.14 [resistant] | locus YNR049C, strain mso1, hits give low values 1.11 [resistant] | locus YNR052C, strain pop2, hits give low values 1.14 [resistant] | locus YOL147C, strain pex11, hits give low values 1.12 [resistant] | locus YOR001W, strain rrp6, hits give low values 1.15 [resistant] | locus YOR070C, strain gyp1, hits give low values 1.08 [resistant] | locus YOR083W, strain WHI5, hits give low values 1.14 [resistant] | locus YOR106W, strain vam3, hits give low values 1.15 [resistant] | locus YOR136W, strain idh2, hits give low values 1.15 [resistant] | locus YOR144C, strain elg1, hits give low values 1.13 [resistant] | locus YOR184W, strain ser1, hits give low values 1.15 [resistant] | locus YOR265W, strain rbl2, hits give low values 1.14 [resistant] | locus YOR290C, strain snf2, hits give low values 1.13 [resistant] | locus YOR316C, strain cot1, hits give low values 1.13 [resistant] | locus YPL078C, strain atp4, hits give low values 1.12 [resistant] | locus YPL106C, strain sse1, hits give low values 1.15 [resistant] | locus YPL240C, strain hsp82, hits give low values 1.12 [resistant] | locus YPR141C, strain kar3, hits give low values 1.12 [resistant] | locus YPR163C, strain tif3, hits give low values 1.13 [resistant] | locus YPR167C, strain met16, hits give low values 1.09 [resistant] | strain wtn01, hits give low values 1.12 [resistant]
inactive: locus YJR066W, strain TOR1, hits give low values 0.98 | locus YJR075W, strain HOC1, hits give low values 1.12 | locus YKL009W, strain mrt4, hits give low values 1.09 | locus YKL160W, strain elf1, hits give low values 0.984 | locus YKL190W, strain CNB1, hits give low values 1.05 | locus YLR039C, strain RIC1, hits give low values 1.16 | locus YLR058C, strain SHM2, hits give low values 1.09 | locus YLR113W, strain HOG1, hits give low values 0.959 | locus YLR262C, strain YPT6, hits give low values 1.16 | locus YLR320W, strain mms22, hits give low values 0.988 | locus YLR342W, strain FKS1 (second series), hits give low values 1.1 | locus YLR342W, strain FKS1, hits give low values 1.09 | locus YLR357W, strain rsc2, hits give low values 1.1 | locus YLR371W, strain rom2, hits give low values 1.04 | locus YLR384C, strain iki3, hits give low values 0.978 | locus YLR418C, strain cdc73, hits give low values 1.12 | locus YML016C, strain PPZ1, hits give low values 1.05 | locus YMR205C, strain PFK2, hits give low values 1.08 | locus YMR307W, strain GAS1, hits give low values 1.1 | locus YNL067W, strain RPL9B, hits give low values 1.08 | locus YNL183C, strain NPR1, hits give low values 0.967 | locus YNL233W, strain BNI4, hits give low values 1.07 | locus YNL322C, strain KRE1 (second series), hits give low values 1.08 | locus YNL322C, strain KRE1, hits give low values 1.07 | locus YOL006C, strain TOP1, hits give low values 1.12 | locus YOL012C, strain htz1 1.59 | locus YOR061W, strain CKA2, hits give low values 1.1 | locus YOR069W, strain VPS5, hits give low values 1.05 | locus YOR080W, strain dia2, hits give low values 0.982 | locus YOR231W, strain MKK1, hits give low values 0.984 | locus YOR270C, strain vph1, hits give low values 1.16 | locus YPL051W, strain arl3, hits give low values 1.05 | locus YPL055C, strain LGE1, hits give low values 1.05 | locus YPL256C, strain CLN2, hits give low values 0.961 | locus YPR119W, strain clb2, hits give low values 1.06
